Experimental data taken from PubChem BioAssay (NCI).
This is part of a sample that, as a whole, favours compounds with a hit. Of some 83,000 tested, about 20% had one in any assay.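 Cell lines were cultured in 96-well plates, exposed to a single compound concentration, and assessed for percent growth 48 hours later.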 A number with no mark means an inactive call. Calls of active or inactive are those of the source.

system: U251 CNS; experiment: NCI-60 one-dose screen, 48 h (100 = growth as untreated, 0 = no growth, -100 = all killed); conditions: 10 µM unless noted
Procedure: Growth inhibition of the U251 human tumor cell line is measured as a screen for anti-cancer activity. Cells are grown in 96 well plates and exposed to the test compound for 48 hours. Compounds are tested at a single concentration, which is 10^-5 M for most compounds. The reported endpoint is percent growth (GI% or GIPRCNT), where numbers from 0 - 100% represent growth inhibition, and numbers from -100% - 0 represent cell death. For example, a value of 40 represents 60% growth inhibition. A value of 0 means no net growth occurred over the course of the experiment. A value of -40 indicates 40% of cells at the beginning of the experiment died by the end of the experiment. A value of -100 means all cells are dead at the end of the experiment.
NCI-60 Human Tumor Cell Lines Screen was performed using the standard one-dose NCI protocol, which is described in more detail at https://dtp.cancer.gov/discovery_development/nci-60/default.htm.
Compounds with GIPRCNT values below 10 were considered active. Activity score was based on GIPRCNT using the following formula: […]
Score is 0 for GIPRCNT values of 100 or above, 50 for GIPRCNT values of 0, and 100 for GIPRCNT values of -100.

Row | SMILES | growth
1 | CCN1C(=O)N(CC)C2Nn3c(s/c(=C4\C(=O)Nc5ccccc54)c3=O)=NC21 (stereo not given) | 42.8%
2 | O=C(CCN1C(=O)/C(=C/c2ccc(O)cc2)SC1=S)Nc1ccccc1 | 92.7%
3 | CCOC(=O)c1cnn2c3ccccc3n(S(=O)(=O)c3ccc(OC)cc3)c12 | 26.3%
4 | Clc1ccc2c(c1)N(CCCN1CCCC1)c1ccccc1S2 | 36.9%
5 | COc1ccc(/C=C/c2c(C(=O)/C=C/c3ccc(C(F)(F)F)cc3)c(C)nc3ccccc23)cc1 | -69% (active)
6 | c1ccc(Nc2cc(-c3cccnc3)[nH]n2)cc1 | 84%
7 | CCOC(=O)Cn1c(=O)c2c(c3ccccc3n2C)n2nnc(-c3ccccc3)c12 | 107%
8 | COc1cccc(-c2nc(-c3ccc(NC(=O)c4ccccc4)cc3)[nH]c2-c2ccnc(Br)c2)c1 | 30.7%
9 | NC1=C(c2nn[nH]n2)C(c2ccccc2Cl)c2ccc3ccccc3c2O1 (stereo not given) | 77.8%
10 | Cc1ccc(C(=O)NN2C(=O)CSC2c2ccc(Cl)cc2)cn1 (stereo not given) | 93.3%
11 | N/C(=N\c1nc2ccccc2s1)NC(=O)Nc1cccc2ccccc12 | 14.4%
12 | CN1CCN(CC(=O)N2c3cccc4cccc(c34)N(C(=O)CN3CCN(C)CC3)C2c2cn(-c3ccccc3)nc2-c2cccc([N+](=O)[O-])c2)CC1 | -64.4% (active)
13 | CCCCCCCCCCCCCCCCCC1OCC(COC(=O)O[C@]2(CC)C(=O)OCc3c2cc2n(c3=O)Cc3cc4ccccc4nc3-2)O1 (stereo not given in full) | 56.5%
14 | Cn1cc(C(=O)c2nc(-c3cn(C)c4ccc(F)cc34)no2)c2cc(F)ccc21 | 98.1%
15 | COc1ccc(C(=O)n2nc(-c3ccccc3)nc2N)cc1OC | 90.4%
16 | CCCCn1c(-c2ccc(C(=O)O/N=C(\N)c3ccc(OC)cc3)cc2)nc(-c2ccccc2)c1-c1ccccc1 | -52.6% (active)
17 | COc1ccc(NC(=O)n2nc(/C=C\c3ccc(O)c(OC)c3)cc2/C=C\c2ccc(O)c(OC)c2)cc1 | 26%
18 | COc1ccc(S(=O)(=O)n2cc(C3OC(c4cc(OC)c(OC)c(OC)c4)=NN3C(C)=O)c3ccccc32)cc1OC (stereo not given) | 97.7%
19 | COc1cc(CCCO)c(OC)c(OC)c1OC | 101%
20 | O=c1[nH]c2c(ccc3cnccc32)c2c1CCC2 | 5.85% (active)

Row | SMILES | growth
21 | Cc1nc2ccccc2c(/C=C/c2ccc(Cl)cc2)c1C(=O)/C=C/c1ccc(C(F)(F)F)cc1 | -84.5% (active)
22 | C=CCc1cc(C)ccc1NC(C(=O)NCC(=O)OC)c1ccccc1 (stereo not given) | 97.8%
23 | COc1ccc(C2CC(c3ccc(Nc4nc(Nc5ccc(F)cc5)nc(Nc5ccc(Cl)cc5)n4)cc3)=NN2C(C)=O)cc1 (stereo not given) | 86.7%
24 | Cc1ccc(-c2nc(N3CCN(C(=O)Nc4ccc(Cl)c(C(F)(F)F)c4)CC3)c3ccccc3n2)cc1 | 79.6%
25 | COc1cccc(/C=C2\C=C(c3ccccc3)N(Cc3ccccc3)C2=O)c1 | 56.4%
26 | O=C(O)C(c1ccccc1)N1C(=O)CSC1=S (stereo not given) | 96.4%
27 | NCCNc1nc2ccccc2c2c(=O)c3cc(F)ccc3sc12 | 64.7%
28 | CCOC(=O)c1c2c(n(-c3ccc(C#N)cc3)c1-c1ccccc1)C=CCC2 | 99.7%
29 | Cc1nc(/N=C(\N)NC(=O)Nc2ccccc2Cl)sc1C | 29.2%
30 | COc1cc(CCC[P+](c2ccccc2)(c2ccccc2)c2ccccc2)c(OC)c(OC)c1OC | 77.7%
31 | COc1cc(/C=C/C(=O)/C=C/c2cc(OC)c3c(c2OC)OCO3)c(OC)c2c1OCO2 | 11.5%
32 | CCOC(=O)c1[nH]c(C)c(C(=O)OCc2ccccc2C#N)c1C | 50.9%
33 | CCc1cccc2c3c(sc12)C(c1ccc(Cl)cc1)C(C#N)=C(N)O3 (stereo not given) | 24.7%
34 | CCCCCCN(CCCCCC)c1ccc(/C=C2/SC(=O)NC2=O)c(C)c1 | 75.5%
35 | NC[C@@H]1O[C@H](O[C@@H]2[C@@H](CO)OC(O[C@@H]3[C@@H](O)[C@H](N)C[C@H](N)[C@H]3OC3O[C@H](CN)[C@@H](O)[C@H](O)[C@H]3N)[C@@H]2O)[C@H](N)[C@@H](O)[C@@H]1O (stereo not given in full) | 102%
36 | CC1=NN(c2ccc(S(=O)(=O)O)cc2)C(=O)C1N=Nc1ccc(-c2ccc(N=Nc3ccc(OS(=O)(=O)c4ccc(C)cc4)cc3)c(S(=O)(=O)O)c2)cc1 (stereo not given) | 96.2%
37 | CCOC(=O)c1c(C)oc2ncnc(N3CCN(C(=O)COc4ccc(C(C)(C)C)cc4)CC3)c12 | 89.5%
38 | c1cc(-c2nnc(SSc3ncnc4nc[nH]c34)o2)ccn1 | 72.4%
39 | COc1ccn2c(C(C)=O)cc(C(=O)c3ccc4c(c3)Sc3ccccc3N4)c2c1 | 17.9%
40 | [O-][n+]1c2ccccc2[n+]([O-])c2c3ccccc3[nH]c21 | 53.2%
